In paper PMC7819943, “Rice protein-binding microarrays: a tool to detect cis-acting elements near promoter regions in rice”:
Whole data set: some 39,000 sequences, median “fluorescence intensity (a.u.)” near 4,300, cut for the highest 2% near 39,000. The sample as a whole holds a higher share of the highest values than the screen did.

Molecular target: T1, OsSMF1 (Oryza sativa, UniProt Q6ZLB0 1-436)
T1 sequence: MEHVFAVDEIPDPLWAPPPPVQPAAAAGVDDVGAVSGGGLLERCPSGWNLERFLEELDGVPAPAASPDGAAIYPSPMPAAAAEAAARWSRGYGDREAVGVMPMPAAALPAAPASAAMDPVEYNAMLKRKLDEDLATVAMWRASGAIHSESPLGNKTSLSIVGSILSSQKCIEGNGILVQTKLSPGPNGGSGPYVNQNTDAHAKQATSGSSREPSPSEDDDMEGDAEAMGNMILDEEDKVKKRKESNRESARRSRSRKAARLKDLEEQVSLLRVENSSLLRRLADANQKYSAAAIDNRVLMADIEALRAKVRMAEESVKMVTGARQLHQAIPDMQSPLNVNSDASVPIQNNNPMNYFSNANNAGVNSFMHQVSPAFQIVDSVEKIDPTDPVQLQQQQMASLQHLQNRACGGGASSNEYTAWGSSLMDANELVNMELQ
Experiment: protein-binding microarray (RPBM); PBS, 2% BSA, 51.3 ng/ul salmon testes DNA, 50 uM zinc acetate, 200 nM TF, 25 C, 1 h; high values mean tight binding
Conditions: protein: recombinant; tags: N-terminal polyhistidine and DsRed monomer fusion (pET32a); chain copies: 2; label: CyDye5-dUTP incorporated in the synthesized complementary strand; 3' TTTTT single-stranded linker to array surface; dsDNA, one strand shown
How it was run: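 Binding signal here means per-feature fluorescence intensity in arbitrary units. The values were read on an Axon 4000B scanner after a custom Agilent array, double-stranded by primer extension with Cy5-dUTP, was incubated with 200 nM protein at 25 °C for 1 h in PBS with 2% BSA, salmon testes DNA and 50 µM zinc acetate, then washed. The proteins were transcription factors with an N-terminal polyhistidine tag and DsRed, expressed in E. coli BL21-CodonPlus and purified on Ni–NTA.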

With “TCGCTGCCCTCCCGCCCGTTGGCCGAAGGGGAAGAAGGGGCGGAGTCACCTAGTGCAG” as the sequence, how does the binding signal read?
Its binding signal is 36900 fluorescence intensity (a.u.).

How did the binding signal turn out when “TTCGTCATAGTGTGGAACGACACATCATGAAGATTAGAGACGGAGTCACCTAGTGCAG” was run?
Its binding signal is 3630 fluorescence intensity (a.u.).

For “ATTCGGTGGGTTGAGGCAGTGATGTGGTGAGAGGAGAAAGCGGAGTCACCTAGTGCAG”, which binding signal is on record?
Its binding signal is 3440 fluorescence intensity (a.u.).

With “CATGGCCACGTCCGCCACCTTGCGGATGCCGGAGGGTAAGCGGAGTCACCTAGTGCAG” as the sequence, how does the binding signal read?
The binding signal was 41400 fluorescence intensity (a.u.).

How did the binding signal turn out when “CTGCAGTACAACAAACATGATAGTACTTGAAATCATCTTGCGGAGTCACCTAGTGCAG” was run?
The binding signal was 27400 fluorescence intensity (a.u.).

For “CGCCGCCACAACCGCGCGCCGTCACCGCCGCGTGCCGTCACGGAGTCACCTAGTGCAG”, which binding signal is on record?
Its binding signal is 5070 fluorescence intensity (a.u.).

With “CATAATATGGTAGTGTTGTTTCTCATGCAAGTATTGGCGTCGGAGTCACCTAGTGCAG” as the sequence, how does the binding signal read?
Its binding signal is 3160 fluorescence intensity (a.u.).

“TATTCTGATTGGAACTTATGAGTCTTGAATTCTTGATTCTCGGAGTCACCTAGTGCAG” was tested. Which binding signal did it give?
Its binding signal is 29700 fluorescence intensity (a.u.).

How did the binding signal turn out when “TTCTCCGGCCGCCGCCGCCATCGCCGCCGGCCGTAGCATGCGGAGTCACCTAGTGCAG” was run?
Its binding signal is 56000 fluorescence intensity (a.u.).

How did the binding signal turn out when “GAAAGCTAGAAGAGAAATTGACCTGGATTGAGTTTTGTGCCGGAGTCACCTAGTGCAG” was run?
The binding signal was 4170 fluorescence intensity (a.u.).

“TTATTAGCAACCACCGTCACATATAAATTAATATGTGCCGCGGAGTCACCTAGTGCAG” was tested. Which binding signal did it give?
Its binding signal is 3710 fluorescence intensity (a.u.).

How did the binding signal turn out when “TGTATAATACATGCCCACGCATTCGCGCGGGCTACCCTCCCGGAGTCACCTAGTGCAG” was run?
The binding signal was 3530 fluorescence intensity (a.u.).

For “GAGCTCCGACGAGCACCTCCCTGAAGCGTGGCAGGTCGAGCGGAGTCACCTAGTGCAG”, which binding signal is on record?
The binding signal was 3900 fluorescence intensity (a.u.).

Which binding signal does the source give for “ATCTAGCGACGAGAAGAGAGGAAGGGAGGGAGGCGTCACGCGGAGTCACCTAGTGCAG” here?
Its binding signal is 3830 fluorescence intensity (a.u.).

Which binding signal does the source give for “AACAAAAGTTGTTTTGACTCACGCGGTGGCTGTTGTCTGTCGGAGTCACCTAGTGCAG” here?
Its binding signal is 6340 fluorescence intensity (a.u.).

With “GAGATTTGATGACTGGGATGCCACATGGACACCACGACAGCGGAGTCACCTAGTGCAG” as the sequence, how does the binding signal read?
Its binding signal is 13300 fluorescence intensity (a.u.).

For “AGAAGGGGAGAAAAGGAAACCGATCTCGGTCATGGCCACGCGGAGTCACCTAGTGCAG”, which binding signal is on record?
The binding signal was 50900 fluorescence intensity (a.u.).

With “TCAGCTGGCATGCATGGCAACATATATATGGCTGGAAGTACGGAGTCACCTAGTGCAG” as the sequence, how does the binding signal read?
Its binding signal is 40000 fluorescence intensity (a.u.).

Which binding signal does the source give for “CTTATCAAGACTCGTGGCGTGGAAAGCTTTACAGGTGAGGCGGAGTCACCTAGTGCAG” here?
The binding signal was 4710 fluorescence intensity (a.u.).

How did the binding signal turn out when “ATTGCTTTATATGGTTATTTAAGTTTATTTTGCATCCCTACGGAGTCACCTAGTGCAG” was run?
The binding signal was 22600 fluorescence intensity (a.u.).

For “GGGCGGAGCTGGTGCGGAGGGTGGCGTGGCAGCTCGAGGACGGAGTCACCTAGTGCAG”, which binding signal is on record?
The binding signal was 5260 fluorescence intensity (a.u.).

For “TACTCTGCCAATCTAAATTAATGATGTATGATATGGTCTCCGGAGTCACCTAGTGCAG”, which binding signal is on record?
The binding signal was 4340 fluorescence intensity (a.u.).

“CAGGGCAGCGGCAGGTGGGGAGGAGGCCGGCGGGTCGGCGCGGAGTCACCTAGTGCAG” was tested. Which binding signal did it give?
The binding signal was 3470 fluorescence intensity (a.u.).

Which binding signal does the source give for “TACCACTATCGGAAGTTTTGGTTGTGACGTCCACAATTCCCGGAGTCACCTAGTGCAG” here?
The binding signal was 3760 fluorescence intensity (a.u.).

With “CACCACACGAAGCAGCCACGAACGCAACGCGGGTGCGTCGCGGAGTCACCTAGTGCAG” as the sequence, how does the binding signal read?
Its binding signal is 3140 fluorescence intensity (a.u.).

For “AGCTTCGCACTGGGCACGTGTGCCTGTGTGTGGGAGTCAGCGGAGTCACCTAGTGCAG”, which binding signal is on record?
Its binding signal is 4070 fluorescence intensity (a.u.).

For “CGGACGTCCCACACGCTTGGTGTCACGACGAGAGGAACCTCGGAGTCACCTAGTGCAG”, which binding signal is on record?
Its binding signal is 3450 fluorescence intensity (a.u.).

With “CCGGGAAGGGAGAGGGAGAGAGGAGTCGGGGCGAGAAGTGCGGAGTCACCTAGTGCAG” as the sequence, how does the binding signal read?
The binding signal was 3500 fluorescence intensity (a.u.).

For “GGCCAGTTCTCTTCCACGTGGAGGCGGCCTCTCACAGCCGCGGAGTCACCTAGTGCAG”, which binding signal is on record?
Its binding signal is 10300 fluorescence intensity (a.u.).

With “CCCCACTGATGATGATGATGACTCGATTCTATTCCACCGCCGGAGTCACCTAGTGCAG” as the sequence, how does the binding signal read?
The binding signal was 5550 fluorescence intensity (a.u.).

For “CTTGTTTCACCTGTCATACACACGTTACGTCTTAGAGTCCCGGAGTCACCTAGTGCAG”, which binding signal is on record?
The binding signal was 5140 fluorescence intensity (a.u.).

Which binding signal does the source give for “CCCGCGTCGCATTCAACGCCACGCACACCACTCCACTCCACGGAGTCACCTAGTGCAG” here?
The binding signal was 3470 fluorescence intensity (a.u.).

“CAGAGGCAAACGTACGTGGAGGCAGGAGGAGTGGTCACCGCGGAGTCACCTAGTGCAG” was tested. Which binding signal did it give?
The binding signal was 4440 fluorescence intensity (a.u.).

For “ATAAAGACCTAGTCAATGGAGTGCCACGTAGGCACCACGTCGGAGTCACCTAGTGCAG”, which binding signal is on record?
Its binding signal is 39000 fluorescence intensity (a.u.).

For “AGAGAATTATGGAGAGGGGAGGGGAGGGGCAGCAAAAGAGCGGAGTCACCTAGTGCAG”, which binding signal is on record?
The binding signal was 4210 fluorescence intensity (a.u.).

Which binding signal does the source give for “AAAGTAGTTTCTGCACGTAAATCGGACGCTGACGTCAGCGCGGAGTCACCTAGTGCAG” here?
Its binding signal is 36600 fluorescence intensity (a.u.).

“GATGTTCAGATGTACAACAGTAATTTGATTGCATCGGCTTCGGAGTCACCTAGTGCAG” was tested. Which binding signal did it give?
The binding signal was 3270 fluorescence intensity (a.u.).

For “ACTCGCCTGGAAACCGTGAGATGAATTTATTAAGCCTAATCGGAGTCACCTAGTGCAG”, which binding signal is on record?
Its binding signal is 3930 fluorescence intensity (a.u.).

“CTCTCCTCTTTGCATGCATTCCTCCTGCCAAGAGTGCTGACGGAGTCACCTAGTGCAG” was tested. Which binding signal did it give?
The binding signal was 3400 fluorescence intensity (a.u.).

“GAAGTGCCACGTAAGCACCACATCAATGCCACGTCAGATGCGGAGTCACCTAGTGCAG” was tested. Which binding signal did it give?
The binding signal was 38800 fluorescence intensity (a.u.).

Which binding signal does the source give for “CCCAGGGAGGCCAAACTACAAAGGCGATGCTTTCTACACACGGAGTCACCTAGTGCAG” here?
Its binding signal is 41500 fluorescence intensity (a.u.).

How did the binding signal turn out when “TTGGCCACCTCCACCTCACTCGCATGAAGGCTAAGTGAGCCGGAGTCACCTAGTGCAG” was run?
Its binding signal is 4160 fluorescence intensity (a.u.).

With “ACCTACATGTGCGTAATATTCGTGGACACCAGGATTTAAACGGAGTCACCTAGTGCAG” as the sequence, how does the binding signal read?
The binding signal was 3510 fluorescence intensity (a.u.).

Which binding signal does the source give for “GCCATGCATCCATACACGTCTACACTCTACACCCATTAACCGGAGTCACCTAGTGCAG” here?
Its binding signal is 4850 fluorescence intensity (a.u.).

“TAATGAATTAGGGCATTGGATGTACCAACTTATGTTATATCGGAGTCACCTAGTGCAG” was tested. Which binding signal did it give?
The binding signal was 23300 fluorescence intensity (a.u.).

Which binding signal does the source give for “AGCCAAAGCATTTGCCATCCGATGAGGGCGTACTATTAAACGGAGTCACCTAGTGCAG” here?
The binding signal was 28000 fluorescence intensity (a.u.).

With “TACGGAACCTGTAATTTGTTTTGTTATTAGTCTACATTTACGGAGTCACCTAGTGCAG” as the sequence, how does the binding signal read?
Its binding signal is 45800 fluorescence intensity (a.u.).
